# Assay results: PubChem BioAssay (NCATS)
# Inconclusive results are not listed. The source made the active and inactive calls. Unless noted, calls come from the whole dose curve; as a rule, active = well fitted inhibition curve with a large enough effect; inconclusive = small, poorly fitted or top-dose-only effect; inactive = no such curve, though single readings can be large or run the other way.
# Columns and labels:
# [1] = qHTS profiling of the MIPE4 collection as inhibitors of Plasmodium falciparum (HB3) proliferation (AID 743347; call rule not given here;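 note: plate controls were DMSO vehicle wells for no effect and artemisinin wells for full effect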); conditions: P. falciparum HB3 in erythrocytes, SYBR Green DNA, 72 h; at 28.5 µM (top of the series) unless noted
# In short: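 Erythrocytes infected with P. falciparum (0.3% parasitemia, 2.5% hematocrit) incubated with compounds 72 h at 37 C, 5% CO2. Lysis with saponin/Triton buffer containing SYBR Green I, overnight at room temperature in the dark; DNA fluorescence (485/535 nm) normalised to 0.29 uM artemisinin and DMSO.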
# [2] = High-throughput drug toxicity screening in the BPDCN cell line Gen2.2 (AID 1224824; call rule not given here;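 note: cells exposed to compounds for 48 h before reading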); conditions: Gen2.2 BPDCN cells; at 45.8 µM (top of the series) unless noted
# In short: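 CellTiter-Glo luminescence after 48 h compound exposure of Gen2.2 cells; percent activity set with DMSO as 100% and bortezomib (9.2 uM final) as 0%. Cells seeded at 500 per well, RPMI + 10% FBS, 37 °C.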
# [3] = qHTS assay for measurement of the activity of small molecule inhibitors on Zika virus induced Caspase-3 activity in human iPSC derived neural progenitor cells (hNPCs) (AID 1224857); note: % of control where 0% means no effect; nearly all actives have a fitted effect of over 65% in size
# In short: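 hNPCs seeded 350 cells/well, cultured 16–20 h; compounds added 1 h before ZIKV (2 FFU/cell), 37 C 6 h. Caspase-Glo 3/7 luminescence after 30 min RT; % inhibition from induction scaled to uninfected (0%) and infected (100%) wells.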
# [4] = qHTS assay for measurement of the activity of small molecule inhibitors on Zika virus induced Caspase-3 activity in human astrocytoma cells (AID 1224859);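 note: plate controls were ZIKV-infected untreated cells for no effect and uninfected cells for full effect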
# In short: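 Luminescence read-out (Caspase-Glo 3/7, 30 min RT) of caspase activity in SNB-19 cells infected 6 h with ZIKV, 2 FFU/cell, after 1 h compound pretreatment; % inhibition from induction normalised to uninfected (0%) and infected (100%) wells.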
# [5] = qHTS Screen of the MIPE 4.0 Collection Against Ewings Sarcoma (RDES) (AID 1259252); note: nearly all actives have a fitted effect of over 35% in size; note: potency is the fitted concentration of half-maximal effect
# In short: (§1)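 Log-phase cells in RPMI with 5% FBS attached for 4 h, then received compounds as a titration for 48 h at 37C, 5% CO2. Viability was read by CellTiter-Glo luminescence and normalized to DMSO and no-cell wells.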
# [6] = qHTS Screen of the MIPE 4.0 Collection Against Ewings Sarcoma (TC71) (AID 1259253); note: nearly all actives have a fitted effect of over 40% in size; note: potency is the fitted concentration of half-maximal effect
# In short: as §1
# [7] = qHTS Screen of the MIPE 4.0 Collection Against Ewings Sarcoma (EW8) (AID 1259255); note: nearly all actives have a fitted effect of over 35% in size; note: potency is the fitted concentration of half-maximal effect;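 for viability: 100% = DMSO-treated cells and 0% = medium-only wells without cells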
# In short: as §1
# [8] = qHTS Screen of the MIPE 4.0 Collection Against Ewings Sarcoma (TC32) (AID 1259256); note: nearly all actives have a fitted effect of over 45% in size; note: potency is the fitted concentration of half-maximal effect
# In short: as §1
# [9] = P-glycoprotein substrates identified in KB-3-1 adenocarcinoma cell line, qHTS therapeutic library screen (AID 1346986); note: nearly all actives have a fitted effect of over 60% in size;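 note: potency is the fitted concentration of half-maximal effect; potency is for cytotoxicity meaning loss of cell viability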
# In short: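 Compounds were tested in dose-response against KB-3-1 and KB-8-5-11 cells at 37 degree C for 72 h, and viability was measured by luminescence. AC50 values came from curve fitting with class-based activity calls.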
# [10] = High-throughput drug toxicity screening in the BPDCN cell line Cal-1 (AID 1224825; call rule not given here); conditions: Cal-1 BPDCN cell viability, qHTS; at 45.8 µM (top of the series) unless noted
# In short: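 Cal-1 cells, 500 per well in phenol-red-free RPMI with 10% FBS, exposed to compounds for 48 hours at 37C, 5% CO2. Viability read by CellTiter-Glo luminescence; percent activity normalized to DMSO (100%) and 9.2 uM bortezomib final (0%).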
Compound,"growth, % of control [1] [%]","cell viability, % of control (lower = more cytotoxic) [2] [%]",Potency [3],Potency [4],Potency [5],Potency [6],Potency [7],Potency [8],Potency [9],viability (% of control) [10] [%]
NC(=O)c1ncn([C@@H]2O[C@H](CO)[C@@H](O)[C@@H]2O)c1N,68.2,191,inactive,inactive,inactive,inactive,inactive,inactive,,
CCN(CC)Cc1ccc2cc(COC(=O)Nc3ccc(C(=O)NO)cc3)ccc2c1,7.88,8.65,,,0.743 µM (active),0.662 µM (active),0.526 µM (active),0.662 µM (active),,
CNC(=O)c1ccc(Nc2cc(Nc3ccccc3S(=O)(=O)C(C)C)c3cc[nH]c3n2)nc1,2.73,19.7,inactive,inactive,5.9 µM (active),4.18 µM (active),0.59 µM (active),0.935 µM (active),,
C[C@@H]1CC[C@@]2(OC1)OC1CC3C4CC=C5CC(O)CCC5(C)C4CCC3(C)C1[C@@H]2C (some centres undefined),99.7,128,inactive,inactive,inactive,inactive,inactive,inactive,,
COc1cc(C)c(C=CC(C)=CC=CC(C)=CC(=O)O)c(C)c1C,83.1,336,inactive,inactive,inactive,inactive,inactive,inactive,inactive,
CC(C)[C@H](CO)Nc1nc(Nc2cccc(Cl)c2)c2ncn(C(C)C)c2n1,5.25,2.15,inactive,inactive,5.9 µM (active),7.43 µM (active),16.6 µM (active),10.5 µM (active),,
NC(=NCCCCCCN=C(N)N=C(N)Nc1ccc(Cl)cc1)N=C(N)Nc1ccc(Cl)cc1,6.76,6.22,inactive,inactive,2.96 µM (active),4.18 µM (active),9.35 µM (active),7.43 µM (active),,
Nc1nc(N)c2nc(-c3cccc(O)c3)c(-c3cccc(O)c3)nc2n1,11,15.8,inactive,inactive,23.5 µM (active),20.9 µM (active),23.5 µM (active),20.9 µM (active),,
Cc1cc(Nc2ncc3c(n2)N(C)C(=O)N(c2cc(NC(=O)c4cccc(C(F)(F)F)c4)ccc2C)C3)n(C)n1,10.8,11.1,inactive,inactive,0.418 µM (active),0.372 µM (active),0.833 µM (active),0.418 µM (active),,
O=C1CSC(=O)N1C(CCc1ccncc1)COc1ccc(-c2cccc([N+](=O)[O-])c2)cc1 (centres undefined),4.69,188,inactive,inactive,2.96 µM (active),4.69 µM (active),13.2 µM (active),,,
CC(C)C[C@H](NC(=O)CNC(=O)c1cc(Cl)ccc1Cl)B1OC(=O)CC(CC(=O)O)(C(=O)O)O1 (some centres undefined),8.02,4.85,inactive,inactive,0.235 µM (active),0.235 µM (active),0.118 µM (active),0.332 µM (active),,
CC[C@H]1OC(=O)[C@H](C)[C@@H](O[C@H]2C[C@@](C)(OC)[C@@H](O)[C@H](C)O2)[C@H](C)[C@@H](O[C@@H]2O[C@H](C)C[C@H](N(C)C)[C@@H]2O)[C@](C)(OC)C[C@@H](C)C(=O)[C@H](C)[C@@H](O)[C@]1(C)O,51.5,99.8,inactive,,inactive,inactive,inactive,inactive,,
CCOc1cc2c(c(F)c1OCC)C(=N)N(CC(=O)c1cc(N3CCOCC3)c(OC)c(C(C)(C)C)c1)C2,6.22,4.1,inactive,inactive,9.35 µM (active),10.5 µM (active),13.2 µM (active),8.33 µM (active),,
N#CC(=Cc1ccc(O)c(O)c1)C(=O)NCc1ccccc1,48.1,70.4,inactive,inactive,23.5 µM (active),23.5 µM (active),18.7 µM (active),20.9 µM (active),inactive,
CCCCOc1ccc(C(=O)Nc2ccc(F)cc2F)cc1,94.1,152,,inactive,inactive,inactive,,inactive,,
OCCN1C[C@H](O)[C@@H](O)[C@H](O)[C@@H]1CO,97.8,122,inactive,,inactive,inactive,inactive,inactive,inactive,
O=C(CCCCCCC(=O)Nc1cccnc1)NO,4.47,20.5,inactive,inactive,2.96 µM (active),5.26 µM (active),2.64 µM (active),5.26 µM (active),,
C=CC[C@@H]1C=C(C)C[C@H](C)C[C@H](OC)[C@H]2O[C@@](O)(C(=O)C(=O)N3CCCC[C@H]3C(=O)O[C@H](C(C)=C[C@@H]3CC[C@H](O)[C@H](OC)C3)[C@@H](C)[C@@H](O)CC1=O)[C@@H](C)C[C@@H]2OC,44.7,17.2,inactive,inactive,2.64 µM (active),1.87 µM (active),1.66 µM (active),1.48 µM (active),inactive,

Compound,"growth, % of control [1] [%]","cell viability, % of control (lower = more cytotoxic) [2] [%]",Potency [3],Potency [4],Potency [5],Potency [6],Potency [7],Potency [8],Potency [9],viability (% of control) [10] [%]
COC(=O)[C@@H]1[C@H]2C[C@@H]3c4[nH]c5ccccc5c4CCN3C[C@@H]2CC[C@@H]1O,66.3,24.1,inactive,inactive,inactive,inactive,inactive,inactive,,
CN[C@H](CC(C)C)C(=O)N[C@H]1C(=O)N[C@@H](CC(N)=O)C(=O)N[C@@H]2C(=O)N[C@H]3C(=O)N[C@H](C(=O)N[C@H](C(=O)O)c4cc(O)cc(O)c4-c4cc3ccc4O)[C@H](O)c3ccc(c(Cl)c3)Oc3cc2cc(c3O[C@@H]2O[C@H](CO)[C@@H](O)[C@H](O)[C@@H]2O[C@H]2C[C@](C)(N)[C@H](O)[C@H](C)O2)Oc2ccc(cc2Cl)[C@H]1O,,160,inactive,,inactive,inactive,,inactive,,
Cc1ncc(-c2ccnc(Nc3ccc(S(C)(=O)=O)cc3)n2)n1C(C)C,7.75,6.27,inactive,inactive,4.69 µM (active),2.64 µM (active),4.69 µM (active),4.18 µM (active),,
C[C@H](CCC(=O)O)[C@H]1CCC2C3C[C@H](O)[C@@H]4C[C@H](O)CC[C@]4(C)C3CC[C@@]21C (some centres undefined),103,130,inactive,inactive,inactive,inactive,inactive,inactive,,
CC(C)(O)[C@H]1CC[C@@](C)([C@H]2[C@@H](O)C[C@@]3(C)[C@@H]4C[C@H](O[C@@H]5O[C@H](CO)[C@@H](O)[C@H](O)[C@@H]5O)[C@H]5C(C)(C)[C@@H](O[C@@H]6OC[C@@H](O)[C@H](O)[C@@H]6O)CC[C@@]56C[C@@]46CC[C@]23C)O1,81.9,1050,inactive,inactive,10.5 µM (active),8.33 µM (active),inactive,inactive,,
C=CC(=O)N1CCc2ccc(-n3c(=O)ccc4cnc5ccc(-c6cnn(C)c6)cc5c43)cc21,4.27,1.99,inactive,,6.62 µM (active),3.32 µM (active),3.32 µM (active),3.32 µM (active),3.99 µM (active),
Cn1cc(C=CC(=O)c2cccc(F)c2)cc1C=CC(=O)NO,99.1,7.04,inactive,inactive,23.5 µM (active),18.7 µM (active),,20.9 µM (active),inactive,
OCc1ccccc1O[C@@H]1O[C@H](CO)[C@H](O)[C@H](O)[C@H]1O,92.1,151,inactive,inactive,inactive,inactive,inactive,inactive,inactive,
COc1ccc(C(C)=O)c(O)c1,95.8,146,inactive,inactive,inactive,inactive,inactive,inactive,,
COc1cc(OC)c(C=CS(=O)(=O)Cc2ccc(OC)c(NCC(=O)O)c2)c(OC)c1,68.2,5.33,inactive,inactive,0.0935 µM (active),0.187 µM (active),0.235 µM (active),0.0526 µM (active),,
CC(C=CC=C(C)C=CC1=C(C)CCCC1(C)C)=CC=CC=C(C)C=CC=C(C)C=CC1=C(C)CCCC1(C)C,7.95,8,inactive,,8.33 µM (active),18.7 µM (active),14.8 µM (active),16.6 µM (active),,
C[C@@]12C[C@@]3(O)O[C@@H](O1)[C@]1(COC(=O)c4ccccc4)[C@@H]3C[C@@]12O[C@@H]1O[C@H](CO)[C@@H](O)[C@H](O)[C@@H]1O,109,109,inactive,inactive,inactive,inactive,,inactive,inactive,
CCOC(=O)C1=C(C)NC(=S)NC1c1cccc(O)c1 (centres undefined),39,48.9,inactive,inactive,0.264 µM (active),0.105 µM (active),0.0935 µM (active),inactive,,
c1cc(CN2CCCNCCNCCCNCC2)ccc1CN1CCCNCCNCCCNCC1,88.5,133,inactive,inactive,inactive,inactive,inactive,inactive,,
N#Cc1ccc(COC[C@H]2O[C@@H](n3c(NCc4ccc(Cl)c(Cl)c4)nc4c(N)ncnc43)[C@@H](O)[C@@H]2O)cc1,23.2,10.7,inactive,inactive,9.35 µM (active),9.35 µM (active),9.35 µM (active),5.26 µM (active),,
CCOC(=O)C=C[C@H](C[C@@H]1CCNC1=O)NC(=O)[C@@H](CC(=O)[C@@H](NC(=O)c1cc(C)on1)C(C)C)Cc1ccc(F)cc1,37.6,,inactive,inactive,inactive,inactive,inactive,inactive,,107
COc1cc(OC)c(NC(=O)Nc2cc(C)on2)cc1Cl,81.5,,inactive,,inactive,inactive,inactive,inactive,,80.9
N[C@H]1CN(c2c(F)cc3c(=O)c(C(=O)O)cn(C4C[C@@H]4F)c3c2Cl)CC12CC2 (some centres undefined),10,,,inactive,inactive,inactive,inactive,,,92.9
